Screening data: PubChem BioAssay, Broad Institute
FGF22 binding = binders of recombinant human FGF22 by thermal shift. Q9HCT0. SYPRO orange fluorescence; percent of sucrose octasulfate shift, DMSO zero. activity (Tm shift, normalised), % at 9.99 µM. 340,000 compounds, 1.5% hits. AID 651658;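 active means mean Tm shift, scaled 0 neutral to 100 positive control, at about 1.3% or above, every replicate too, limit read from the data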
Target sequence (Q9HCT0 whole entry, looked up): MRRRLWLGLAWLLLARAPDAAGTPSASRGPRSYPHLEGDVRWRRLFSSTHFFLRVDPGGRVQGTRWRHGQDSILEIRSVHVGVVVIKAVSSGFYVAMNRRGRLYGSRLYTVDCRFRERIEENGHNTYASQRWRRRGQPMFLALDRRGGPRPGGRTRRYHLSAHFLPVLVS
GSIS activator = primary screen for activators of insulin secretion dependent on glucose, INS-1E cells, GLuc reporter luminescence. INS-1E GLuc reporter insulin secretion, 2-3 h. activation, % at 16.6 µM. 370,000 compounds, 0.61% hits. AID 743287;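 active means lowest replicate activation of at least 40%, so every replicate reaches that level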;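 further: 0% = median of neutral control wells and 100% = median of IBMX positive control wells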
ERAP1 inh = ERAP1 (human) enzyme inhibition | recombinant ERAP1, Leu-AMC fluorescence, 60 min | inhibition, % at 10.7 µM | 340,000 compounds, 0.15% hits;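 active means mean replicate inhibition of at least 30%, or all replicates individually reaching that 30% level; inactive means mean below 30% and not every replicate reaching it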;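 further: 0% = neutral control wells and 100% = L-leucinethiol positive control wells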
SIRT5 block = blocks human SIRT5 desuccinylation of peptide; 330,000 compounds, 1.1% hits; Q9NXA8; Purified SirT5, succinyl-peptide AMC, trypsin-coupled fluorescence; AID 652115; inhibition, % at 15 µM; in the data active means inhibition above about 15%
Target sequence (Q9NXA8 whole entry, looked up): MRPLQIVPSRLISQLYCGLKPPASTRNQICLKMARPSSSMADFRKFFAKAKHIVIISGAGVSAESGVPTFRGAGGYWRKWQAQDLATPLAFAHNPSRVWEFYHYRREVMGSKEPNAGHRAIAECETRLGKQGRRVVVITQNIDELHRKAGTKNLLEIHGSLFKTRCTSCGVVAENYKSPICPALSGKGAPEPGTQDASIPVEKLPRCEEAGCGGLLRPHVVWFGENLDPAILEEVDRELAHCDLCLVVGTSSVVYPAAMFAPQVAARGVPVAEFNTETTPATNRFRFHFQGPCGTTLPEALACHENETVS
Casp6 inh = caspase-6 (human) enzyme inhibition | 350,000 compounds, 0.53% hits | P55212 | inhibition, % at 12.5 µM | purified caspase-6, Z-VEID-R110 cleavage fluorescence;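 active means mean inhibition across replicates at least about 35%, with every replicate also reaching that limit, limit read from the data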;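 further: 0% = median of neutral control wells and 100% = no fluorescence left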
An asterisk follows results filed as active; . = not tested or not shown. Most compounds without a hit are left out; they make up all but 3.3% or so of the library.

SMILES	FGF22 binding	GSIS activator	ERAP1 inh	SIRT5 block	Casp6 inh
CCOc1cc(C(=O)N=c2sccn2C)cc(Br)c1OC	0	-12	3	-1	3
CCC1CCCCN1S(=O)(=O)c1ccc(NC(=O)c2nc(S(C)(=O)=O)ncc2Cl)cc1 (stereo unspecified)	0	72*	1	-2	0
Cc1ccc2cc(C#N)c(SCC(=O)NCc3ccco3)nc2c1	.	33	.	.	.
CO[C@H]1CN(C)C(=O)c2cccc(C#N)c2OC[C@H]2O[C@H](CC[C@@H]2OC)CCN(C)C(=O)[C@H]1C	0	6	-1	21*	-15
COc1ccc(NC(=O)C2(C)Cc3c(-c4ccc(C(N)=O)cc4)ccnc3O2)cc1OC (stereo unspecified)	0	22	4	18*	0
CC(N)C(=O)NC(C(=O)NC(C)C(=O)Nc1cccc2ccccc12)C(C)C (stereo unspecified)	0	-9	16	0	45*
CN(CC(=O)Nc1cccc(Cl)c1)S(=O)(=O)c1ccc2c(c1)n(C)c(=O)c(=O)n2C	0	19	-3	33*	0
Nc1nc(SCC(=O)NCCO)nc2sc3c(c12)CCCC3	43*	3	-4	-1	-1
COc1ccc(C2CC(c3ccc(OC)c(OC)c3)=NN2C(=O)c2ccccc2)cc1 (stereo unspecified)	0	67*	0	3	-1
CN1C(=O)c2cc(NC(=O)Nc3ccc(Cl)cc3)ccc2OC[C@@H]2O[C@@H](CC(=O)O)CC[C@@H]21	.	.	-1	-4	-1
O=C(COC(=O)Cc1c[nH]c2ccccc12)Nc1cccc2ccccc12	.	17	.	.	.
CCCCNC(=O)C[C@@H]1C[C@@]2(C(=O)OC)CC(C)(C)CC=C2N(CCc2ccc(OC)c(OC)c2)C1=O	40*	.	-4	.	3
C[C@H]1CCCCO[C@H](CN(C)Cc2ccc3c(c2)OCO3)[C@@H](C)CN([C@@H](C)CO)C(=O)c2cc(NC(=O)Cc3ccccc3)ccc2O1	0	-23	.	.	.
Cc1ccc(S(=O)(=O)Nc2cccc3c2O[C@@H](CN(C)Cc2ccc4c(c2)OCO4)[C@@H](C)CN([C@H](C)CO)C3=O)cc1	0	-14	1	15*	3
C[C@@H]1CCCCO[C@@H](CN(C)Cc2ccc(C(F)(F)F)cc2)[C@@H](C)CN([C@H](C)CO)C(=O)c2cc(NS(=O)(=O)c3ccc(F)cc3)ccc2O1	1	3	-2	4	-4
Cc1ccccc1-c1ccc([C@@H]2[C@@H](CO)N3CCCCN(C(=O)Nc4ccc(F)cc4)C[C@@H]23)cc1	0	-40	3	15*	-5
O=C1NC2(CCCCC2)C(=O)N1Cc1cccc(C(F)(F)F)c1	43*	16	0	0	0
Cc1ccc(-c2cnc3c(c2)C(=O)N([C@@H](C)CO)C[C@H](C)[C@@H](CN(C)C(=O)c2cccnc2)O3)cc1	0	15	3	26*	1
O=C(c1ccc([N+](=O)[O-])cc1)N1CCSC1c1ccc(Cl)cc1 (stereo unspecified)	43*	5	-3	2	3
CC(C)NC(=O)Nc1ccc2c(c1)C(=O)N([C@@H](C)CO)C[C@H](C)[C@H](CN(C)C(=O)NC(C)C)OCCCC[C@@H](C)O2	1	20	1	24*	-3
CCOC(=O)c1cnc2ccc(OCC)cc2c1NCCN1CCOCC1	0	5	0	-2	4
O=C(COC(=O)/C=C/c1ccc(Cl)cc1)NC1CC1	0	-8	2	21*	2
COc1ccccc1C#Cc1cnc2c(c1)C(=O)N([C@@H](C)CO)C[C@H](C)[C@H](CN(C)C(C)=O)O2	0	28	3	-3	-1
C[C@@H]1CN([C@@H](C)CO)C(=O)c2cc(NC(=O)Cc3cn(C)c4ccccc34)ccc2O[C@@H]1CN(C)C(=O)NC1CCCCC1	-1	-20	0	4	-1
CCc1c(C(=O)OCc2ccccc2)[nH]c(C)c1C	0	.	-2	-5	3
SMILES	FGF22 binding	GSIS activator	ERAP1 inh	SIRT5 block	Casp6 inh
c1ccc(Cn2nnc3c(N4CCc5ccccc54)ncnc32)cc1	.	86*	.	.	.
COc1cccc(C2=NOC(C(=O)Nc3ccc(OC)c(OC)c3)C2)c1 (stereo unspecified)	.	33	.	.	.
CO[C@@H](CN(C)S(=O)(=O)c1ccc(Cl)cc1)[C@@H](C)CN([C@@H](C)CO)S(=O)(=O)c1cccc(Cl)c1	0	-31	-3	5	3
CCC(C)(C)C1CCC(=NNS(=O)(=O)c2ccc(C)c([N+](=O)[O-])c2)CC1 (stereo unspecified)	0	-38	-1	18*	-6
Cc1noc(C)c1NC(=O)N(C)C[C@@H]1Oc2c(NC(=O)c3ccncc3)cccc2C(=O)N([C@H](C)CO)C[C@H]1C	0	5	-1	-7	0
CCC1CCCCN1S(=O)(=O)c1ccc(NC(=O)c2ccncc2)cc1 (stereo unspecified)	0	-44	-2	1	1
CCCCn1c(N)c(N(CCC(C)C)C(=O)c2ccc3c(c2)OCO3)c(=O)[nH]c1=O	0	-5	-1	0	-1
CCCCNc1c([N+](=O)[O-])ncn1C	0	-4	7	2	1
C[C@@H]1CN([C@@H](C)CO)C(=O)Cc2cc(NC(=O)Cc3cn(C)c4ccccc34)ccc2O[C@@H]1CN(C)Cc1ccc(-c2ccccc2)cc1	0	-23	-1	15*	2
Cc1c(Br)c(=O)oc2c(Br)c(O)c(O)cc12	0	-13	10	5	47*
CC1CC(C)(C)NC(=S)N1CC(=O)NCc1ccc2c(c1)OCO2 (stereo unspecified)	43*	7	0	-5	-5
COc1ccc2c3c([nH]c2c1)[C@@H](CO)N(C(=O)c1cccnc1)CC31CCN(C(=O)NC(C)C)CC1	0	1	.	.	.
Cn1c(=O)c2cc(NC(=S)NC3CC3)ccc2n1Cc1ccccc1	0	.	-1	.	58*
COc1ccccc1NC(=O)Nc1ccc2c(c1)C(=O)N(C)C[C@H](OC)[C@@H](C)CN(C)[C@@H](C)CO2	0	-16	.	6	.
COc1ccccc1CN1C[C@@H](C)[C@@H](OC)CN(C)C(=O)c2ccc(NC(C)=O)cc2OC[C@H]1C	0	-8	4	2	2
O=S(=O)(c1ccc(NCCCO)nc1)N1CCOCC1	0	49*	-6	-2	-2
Nc1ccc2nc(-c3ccc(-c4nc5ccc(N)cc5[nH]4)cc3)[nH]c2c1	1	-1	-4	-4	1
CN1C(=O)c2cc(NS(=O)(=O)c3ccccc3Cl)ccc2OC[C@H]2O[C@@H](CC(=O)Nc3cc(F)ccc3F)CC[C@@H]21	.	6	.	.	.
Cc1csc(N2CCCC2=O)n1	1	12	1	21*	-2
CC(C)(C)c1cc(Cl)ccc1OCCOCCN1CCCC1	0	5	3	2	-37
Cn1c(C(=O)N2CCOCC2)cc2c(=O)n3ccccc3nc21	0	17	57*	-51	-2
